According to PubChem BioAssay AID485297 (National Center for Advancing Translational Sciences (NCATS), 2010):
Out of some 320,000 compounds screened, about 9,100 (2.8%) were called active. Roughly 3% stayed inconclusive and do not appear here. The entries come from a sample that favours actives as a whole. A call without a number means that no potency is given here. Unmarked numbers belong to inactive results. Calls come from the whole dose curve; as a rule, active = well fitted activation curve with a large enough effect; inconclusive = small, poorly fitted or top-dose-only effect; inactive = no such curve, though single readings can be large or run the other way.

test: qHTS Assay for Rab9 Promoter Activators; details: Huh7 Rab9 promoter-luciferase reporter, luminescence, 24 h; series mostly up to 9.22 µM; note: nearly all actives have a fitted effect of over 60% in size
Method in brief: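 Stable Rab9-luc Huh7, 1500 cells/well, 2 h settle; cmpd in DMSO, 24 h, 37 °C/5% CO2; luciferase reagent 10 min RT; luminescence.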
Potency is the fitted concentration of half-maximal effect.

Structure (SMILES)	Potency	activation, negative = inhibition
COCC(C)NC(=O)c1ccc(-n2nc(C(F)(F)F)cc2-c2cccs2)cc1 (centres undefined)	inactive	
CN(C(=O)c1ccccn1)c1nnc(-c2ccccn2)s1	3550 nM (active)	
Cc1ccc(-n2ncc3c(Nc4cccc(C(=O)O)c4)ncnc32)cc1	355 nM (active)	
Cc1ccc(S(=O)(=O)N(NC2=NS(=O)(=O)c3ccccc32)C(=O)c2ccccc2)cc1	inactive	
COC(=O)c1cc(Oc2ccc(S(=O)(=O)N3CCOCC3)cc2[N+](=O)[O-])cc(C(=O)OC)c1	inactive	
CN(Cc1cccnc1)C(=O)c1cc(COc2ccc3ncccc3c2)on1	inactive	
O=C1c2cccc3c([N+](=O)[O-])ccc(c23)C(=O)N1CC1CCCO1 (centres undefined)	inactive	
COc1nc(-c2ccc(Cl)cc2)ccc1-c1noc(-c2cccs2)n1	inactive	
CCCCc1nc2cc(C(=O)NCCc3cnn(C)c3)ccc2o1	inactive	
CCCC(=O)n1nc(-c2ccccc2)nc1N	inactive	
CCN(CC)c1nc(-c2ccccc2)cc(C(F)(F)F)c1C#N	inactive	
O=C(COC(=O)c1cc(=O)[nH]c2ccccc12)NCc1cccc(Cl)c1	inactive	
COC(=O)c1cc(-c2cccs2)nc2ccccc12		-3.27% [at 1.84 µM]
CSCCC(NC(=O)COc1ccccc1)C(=O)N(C)CC(=O)Nc1ccc(C)cc1 (centres undefined)	inactive	
COc1cccc(-c2nnc(SCCOc3ccc4c(C)cc(=O)oc4c3)o2)c1	inactive	
Cn1nc(-c2ccccc2)c(-c2nc(-c3ccc(Cl)cc3)no2)c1Cl	inactive	
CCOC(=O)/C(C#N)=C/c1ccc(N2CCCCC2)cc1	3160 nM (active)	
O=C(Nc1cccc(Cl)c1)OCc1ccccn1	3980 nM (active)	
CC(=O)Nc1cccc(C(=O)OCC(=O)NCc2cc(C)c(O)c(C)c2)c1	inactive	
O=C(CCc1nc(-c2ccccc2)no1)Nc1cccc(C(=O)NC2CC2)c1	inactive	
COc1ccc(C(=O)NC2CCN(C(=S)NCCc3ccccc3)CC2)cc1	inactive	
CCOC(=O)C1CCN(C(=O)c2cccc(S(=O)(=O)N(CC)c3ccccc3)c2)CC1	inactive	

Structure (SMILES)	Potency	activation, negative = inhibition
COc1ccc(CNC(=O)COC(=O)CCS(=O)(=O)c2ccc(C)cc2)cc1OC	inactive	
COc1ccc(C(=O)Nc2cccc(S(C)(=O)=O)c2)cc1	inactive	
CCCSC(=S)NC1CCS(=O)(=O)C1 (centres undefined)	inactive	
O=C(Nc1nc2cc3c(cc2s1)OCCO3)c1cccc(S(=O)(=O)N2CCOCC2)c1	inactive	
O=C(CSc1ccccc1)Nc1cccc(S(=O)(=O)N2CCCCC2)c1	inactive	
O=C(Cc1cccs1)Nc1ccc([N+](=O)[O-])cc1	inactive	
CCOC(=O)c1nc(-c2ccc3c(c2)OCO3)[nH]c1C	inactive	
CC(C)CCN1CCC(C)(NC(=O)c2ccccc2)C1=O (centres undefined)	inactive	
COc1cc(/C=N\Nc2ccc([N+](=O)[O-])cn2)ccc1OCC(=O)O	inactive	
O=C(Nc1ccc2c(c1)OCCO2)c1cnccn1	2000 nM (active)	
Cc1ccc(C(=O)Nc2cccc3ncccc23)cc1[N+](=O)[O-]	inactive	
Cc1ccc2nc(SCC(=O)NC3CCCC3)[nH]c2c1	inactive	
CCC1=NN2C(=N)/C(=C/c3cc(C)n(-c4ccccc4)c3C)C(=O)N=C2S1	inactive	
Cc1ccc(C(=O)Cc2nnc(C)s2)cc1	2820 nM (active)	
CCOc1ccc2cc(C#N)c(SCC(=O)OC)nc2c1	1580 nM (active)	
O=C1c2ccccc2C(=O)N1Cc1cc(-c2ccccc2Cl)no1	inactive	
COc1ccc(C(=O)NCc2nnc(SCC(=O)Nc3cccc(OC)c3)o2)cc1	inactive	
COc1cc(C(=O)OCc2ccc([N+](=O)[O-])cc2)cc(OC)c1OC	inactive	
Nc1c(C(=O)OCC(=O)Nc2ccc(OC(F)F)cc2)[nH]c(=O)[nH]c1=O	inactive	
Cn1c(CC(=O)NNC(=O)c2ccccc2F)nc2ccccc21	inactive	
OC(c1nc2ccccc2[nH]1)C(O)C(O)C(O)c1nc2ccccc2[nH]1 (centres undefined)	inactive	
CC(C)c1ccc(/C=C/C(=O)NNC(=O)c2cccnc2)cc1	inactive	

Structure (SMILES)	Potency	activation, negative = inhibition
CN(Cc1ccccc1)C(=O)CCc1ccccc1	inactive	
Cc1ccc(F)cc1NC(=O)c1ccc2c(c1)OCO2	inactive	
CC1CCCC(C)N1/N=C/c1ccccc1OC(F)F (centres undefined)	inactive	
CN(CC(=O)Nc1ccc(OC(F)(F)F)cc1)C(=O)C1CCC1	inactive	
Cc1ccc(-c2csc(-c3c[nH]c4ccccc34)n2)cc1	2510 nM (active)	
CN(C)S(=O)(=O)c1ccc(C(=O)NCC2(N3CCOCC3)CCCCC2)cc1	inactive	
CCCCSc1nnc(-c2ccc(NC(=O)CC)cc2)n1C	inactive	
CCCCSc1nnc(-c2ccc(C)cc2)o1	1580 nM (active)	
COc1ccc(NC(=O)CN(C)C(=O)c2cc(C3CC3)nn2-c2ccccc2)cc1	inactive	
CC(C)N(Cc1nc(-c2ccc3c(c2)OCO3)no1)CC1CCC(=O)N1 (centres undefined)	inactive	
COc1cc(OC)cc(C(=O)OCC(=O)Nc2ccc(F)cc2F)c1	inactive	
CCOC(=O)N1CCN(C(=O)COc2ccc3oc4c(c3c2)CCCC4)CC1	inactive	
COCCN(C(=O)CSCc1ccc(C)cc1)c1c(N)n(CC(C)C)c(=O)[nH]c1=O	inactive	
O=C(CCc1ccccc1)NNc1ccc(F)cc1	inactive	
Cc1c(CNCCc2ccccc2)c(C(=O)O)c(C)n1-c1ccccc1	inactive	
COc1cc(C(=O)Nc2ncccc2C)ccc1OCC(=O)N1CCOCC1	inactive	
Cc1ccc(COC(=O)CN2C(=O)NC3(CCCC3)C2=O)cc1	inactive	
O=C(OCc1cc(=O)n2ccsc2n1)C1(c2ccc(Cl)cc2)CC1	inactive	
OCCCN1c2ccccc2Nc2nnc(-c3ccccc3)cc21	2000 nM (active)	
O=C(Nc1cccc(-n2cnnn2)c1)c1cccnc1	inactive	
O=C(CCNC(=O)c1ccccc1Cl)NCc1ccco1	inactive	
COc1cccc(NC(=O)CSc2nnc(-c3cccnc3)o2)c1	inactive	

Structure (SMILES)	Potency	activation, negative = inhibition
CCc1sc(C(=O)N2CCN(CC(=O)Nc3cccc(F)c3)CC2)cc1C	inactive	
COC(=O)Cn1cc(C(=O)c2cccs2)c2ccccc21	inactive	
O=C(NCCCN1CCOCC1)c1cc2c(s1)CCC2	inactive	
Cc1ccc(-n2c(C)cc(C(=O)CN3C(=O)C(=O)N(C4CCCC4)C3=O)c2C)cc1	inactive	
COc1cc2c(cc1OC)CC1(CCCCC1)N=C2	inactive	
COc1ccc(-c2noc(CN(C)S(=O)(=O)c3ccc(C)cc3)n2)cc1	inactive	
O=C(COC(=O)CCCN1C(=O)c2cccc3cccc(c23)C1=O)NC1CCS(=O)(=O)C1 (centres undefined)	inactive	
O=C(CNC(=O)OCc1ccccc1)NC1CCCCNC1=O (centres undefined)	inactive	
CCCCN(CC)C(=O)c1ccccc1Oc1ccccc1	inactive	
COc1ccc(NC(=O)c2sc(N)nc2-c2ccccc2)cc1	inactive	
Cn1c(-c2ccco2)nc2cc3ccccc3cc21	3980 nM (active)	
CCc1ccccc1NC(=O)CSc1nnc(-c2ccncc2)o1	inactive	
CC(=O)c1ccc(N2CCN(C(=O)CCc3ccccc3)CC2)cc1	inactive	
Cn1c(NC(=O)c2ccccc2)nc2ccccc21	2820 nM (active)	
c1ccc(CCc2nc(-c3ccncc3)no2)cc1	inactive	
CN(CC(=O)Nc1ccc(F)c(F)c1F)C(=O)Cn1cnc2c1c(=O)n(C)c(=O)n2C	inactive	
Brc1ccccc1/C=N/Nc1nc2ccccc2o1	2820 nM (active)	
NS(=O)(=O)c1ccc2nc(NC(=O)C3=COCCO3)sc2c1	1120 nM (active)	
Cc1nc(C)c(-c2csc(NCCc3ccccc3)n2)s1	inactive	
O=C(Nc1nc(-c2ccc(-c3ccccc3)cc2)cs1)c1cnccn1	inactive	
CCCCn1c(N)c(N(CCC(C)C)C(=O)COC(=O)c2ccc(CC)cc2)c(=O)[nH]c1=O	inactive	
CC(=O)Nc1cccc(C(=O)OCC(=O)c2ccc3c(c2)OCO3)c1	89.1 nM (active)	

Structure (SMILES)	Potency	activation, negative = inhibition
CCC1(CC)NC(=O)N(CC(=O)OCC(=O)c2cc(C)c(C)cc2C)C1=O	inactive	
COc1ccc(NC(=S)N2N=CCC2c2ccccc2)cc1 (centres undefined)	3160 nM (active)	
O=S(=O)(NCCc1ccccn1)c1cc(Cl)cc(Cl)c1O	inactive	
Brc1ccc(-c2noc(-c3ccccc3)n2)o1	1260 nM (active)	
Cc1noc(C)c1CCC(=O)N1CCCC(CO)(Cc2ccccc2)C1 (centres undefined)	3550 nM (active)	
Cc1ccc(S(=O)(=O)N(C)C)cc1NC(=O)C(C)OC(=O)c1ccc2ccccc2n1 (centres undefined)	inactive	
O=C(O)c1cccc(S(=O)(=O)N2CC=C(c3ccccc3)CC2)c1	inactive	
COc1ccc(CNC(=O)c2cc(=O)c3c(C)cc(C)cc3o2)cc1	inactive	
COC(=O)Cc1ccc(OCC(=O)NC2CCCC2)cc1	inactive	
Cc1ccc(C)c(NC(=O)CCC(=O)NNC(=O)c2cccs2)c1	inactive	
COc1ccc2nc(NC(=O)[C@@H]3CCCN3C(=O)c3cccs3)sc2c1	inactive	
CCCn1c(N)c(C(=O)CSc2nnc3n2CCCCC3)c(=O)[nH]c1=O	inactive	
COC(=O)C1=CN(c2ccc(F)c(F)c2)C=C(C(=O)OC)C1c1ccc([N+](=O)[O-])cc1	inactive	
Cc1cc(CN(C)C(=O)c2cc(COc3ccc(C)c(C)c3)on2)n[nH]1	2000 nM (active)	
O=C(CNc1ccccc1N1CCCC1=O)Nc1cc(Cl)ccc1-n1cncn1	inactive	
CCOC(=O)C1(Cc2ccccc2C)CCCN(C(=O)CCc2c(C)noc2C)C1 (centres undefined)	inactive	
CC(=O)c1sc(NC(=O)c2ccc(C)cc2)nc1C	1780 nM (active)	
CC1(C)O[C@@H]2[C@H](O1)[C@@H](COS(=O)(=O)O)O[C@H]2n1ccc(=O)[nH]c1=O	inactive	
COc1ccc([C@H]2CC(=O)C=C(c3ccc(CO)cc3)C2)cc1	inactive	
Cc1nc(-c2ccc(NC(=O)c3cccs3)cc2)cs1	398 nM (active)	
c1ccc(-n2cccc2)c(N2CCCCC2)c1	inactive	
